Data published in PubChem BioAssay AID463187 (University of Pittsburgh Molecular Library Screening Center, 2010).
Several values for one entry are separate records, joined by “and”; a condition that tells them apart may be missing. Identical values can stand only once. The whole screen tested about 220,000 compounds, of which about 1,500 (0.68%) were called active. The sample holds actives, similar compounds and a random draw of the others, so the mix is not that of the screen.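 Rule for the calls: active = Hck-Nef kinase inhibition above about 50% (limit read from the data); inactive = inhibition below that limit.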

These molecules were tested against Tyrosine-protein kinase HCK (Homo sapiens) (UniProt P08631) (assay: inhibitors of Nef-activated human Hck kinase, primary screen, biochemical, Z-Lyte FRET, 384-well, Hck-YEEI (AID 463187;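 note: 0% = DMSO with Hck plus Nef and 100% = Hck alone without Nef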)). Conditions: Recombinant Hck-YEEI plus Nef, Z-Lyte FRET kinase assay; at 20 µM; stronger effect = higher value.
Tyrosine-protein kinase HCK (Homo sapiens), sequence (P08631 whole entry, looked up): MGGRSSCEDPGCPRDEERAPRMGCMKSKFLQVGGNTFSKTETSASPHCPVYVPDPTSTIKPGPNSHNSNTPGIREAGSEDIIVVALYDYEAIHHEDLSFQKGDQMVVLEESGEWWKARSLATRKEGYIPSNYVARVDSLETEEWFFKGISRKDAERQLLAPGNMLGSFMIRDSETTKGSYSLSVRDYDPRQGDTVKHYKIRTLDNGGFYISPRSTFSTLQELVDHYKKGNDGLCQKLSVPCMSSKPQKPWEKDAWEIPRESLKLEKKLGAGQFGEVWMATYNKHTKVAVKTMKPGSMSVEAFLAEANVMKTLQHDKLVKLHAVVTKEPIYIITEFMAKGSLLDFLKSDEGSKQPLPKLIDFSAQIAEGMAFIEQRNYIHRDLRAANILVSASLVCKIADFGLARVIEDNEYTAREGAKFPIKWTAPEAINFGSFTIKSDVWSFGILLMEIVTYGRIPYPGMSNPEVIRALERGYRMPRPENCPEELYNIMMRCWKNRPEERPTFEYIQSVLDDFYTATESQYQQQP

SMILES	inhibition
CCOC(=O)c1cc2n(c1N)-c1ccccc1C2=O	-1.56% (inactive)
Cc1ccc(N2C(=O)CC(Nc3cccc4ccccc34)C2=O)cc1 (stereo unspecified)	20.6% (inactive)
Cc1ccc(-n2c(=O)c(C#N)cc3c(=O)n4ccccc4nc32)cc1C	73.3% (active)
COc1ccc(N=Cc2c(O)[nH]c3ccccc23)cc1OC	53% (active)
CCN(CC)CCn1c(N)c(S(=O)(=O)c2ccccc2)c2nc3ccccc3nc21	11.1% (inactive)
Cc1c(CCOC(=O)CC23CC4CC(CC(C)(C4)C2)C3)sc[n+]1Cc1ccc([N+](=O)[O-])cc1	6.69% (inactive)
O=C(Nc1ccncc1)c1cc(-c2ccccn2)nc2ccc(Br)cc12	81.4% (active)
COC(=O)CCCC1=CC2=CC(=O)C(C)(OC(=O)c3cccs3)C(=O)C2=CN1CC1CC1 (stereo unspecified)	10.7% (inactive)
CC(=O)Nc1ccc(OCCC[n+]2cccc(C(=O)[O-])c2)cc1	12% (inactive)
NC(=O)C[C@@H]1NC(=O)CNC(=O)c2cc([N+](=O)[O-])cc(I)c2NCCC(C(N)=O)NC1=O (stereo partly specified)	-7.95% (inactive)
CN(CC(=O)Nc1cccc(F)c1)CC(=O)Nc1cccc([N+](=O)[O-])c1	64.6% (active)
CN(C)CC(C)(C)CNC(=O)c1cc(Br)cc(Br)c1O	21.9% (inactive)
Cc1cc(N)n2nc(-c3ccc(C(C)(C)C)cc3)cc2n1	0.862% (inactive)
COC(=O)c1ccc(OCC(O)CN(CCO)CC(O)Cn2ccc3ccccc32)cc1 (stereo unspecified)	60.4% (active)
COc1ccc(/C=C2/C(=O)OCc3cc(OC)c(OC)cc32)c(OC)c1	1.93% (inactive)
O=C(COc1ccc([N+](=O)[O-])cc1)Nc1ccc(N2CCCC2)cc1	1.04% (inactive)
O=C(N/N=C/c1ccco1)c1ccc(C(=O)N/N=C/c2ccco2)o1	-0.711% (inactive)
CC(C)NC(=O)/C(C#N)=C\c1ccc(N(C)C)c(Br)c1	7.25% (inactive)
CN(C)C(=S)Nc1ccc(Br)cc1Cl	14.6% (inactive)
COC(=O)C1=CN(C)C=C(C(=O)OC)C1c1ccc(Cl)cc1Cl	9.15% (inactive)
O=C(NCc1ccccc1)C1CCCN(S(=O)(=O)c2cccs2)C1 (stereo unspecified)	-1.98% (inactive)

SMILES	inhibition
COC(=O)Cc1cc(=O)oc2c(C)c(O)ccc12	58.3% (active)
Cc1cccc(-[n+]2c(-c3cccc(Br)c3)[nH]c3nc4ccccc4nc32)c1	50.4% (active)
CC1CCCN(CCOCCOc2ccccc2-c2ccccc2)C1 (stereo unspecified)	0.832% (inactive)
O=C(O)/C=C/c1cn(Cc2ccccc2)nc1-c1cccs1	-1.06% (inactive)
CNC(=S)Nc1ccc([N+](=O)[O-])cc1	21.3% (inactive)
Cc1nn(CC(=O)Nc2ccc(N(C)C)cc2)c(C)c1[N+](=O)[O-]	4.36% (inactive)
Cc1cccc(/C(N)=N/OC(=O)c2ccccc2Cl)c1	5.79% (inactive)
Cc1ccc(C(=O)CS(C)(=O)=O)cc1	1.08% (inactive)
Cc1cc(C)c2c(n1)nn1c(-n3ccnc3)cc(C)nc21	5.47% (inactive)
CC1CN(S(=O)(=O)c2ccccc2)C(C)CN1S(=O)(=O)c1ccccc1 (stereo unspecified)	2.18% (inactive)
Cc1ccc(-c2nc(SCC(=O)Nc3ccccc3OC(F)F)c3c(C)c(C(=O)O)sc3n2)cc1	98.6% (active)
CS(=O)(=O)N(CC(O)Cn1c2ccccc2c2ccccc21)c1cccc2ccccc12 (stereo unspecified)	0.481% (inactive)
Cc1c(C(=O)Nc2ccccc2Cl)oc2ccc(S(=O)(=O)N3CCC4(CC3)OCCO4)cc12	74.2% (active)
COc1ccc(-c2cc(C(=O)NCCCn3ccnc3)no2)cc1	-9.96% (inactive)
CCOC(=O)/C(C#N)=C/c1cn(CCC(=O)O)nc1-c1ccc(Br)cc1	20.2% (inactive)
O=C(NNC(=O)c1ccc(Cl)cc1Cl)c1cccs1	22.7% (inactive)
Cc1ccc2nc(/C(C#N)=C\c3ccc(OC(=O)c4cccs4)cc3)[nH]c2c1	57.1% (active)
O=C(N/N=C/c1ccc([N+](=O)[O-])o1)c1cccc(S(=O)(=O)N2CCOCC2)c1	18.1% (inactive)
Cc1cc(C(=O)N/N=C/c2ccc(O)c([N+](=O)[O-])c2)c(C)n1-c1ccc(F)cc1	18.7% (inactive)
Cc1onc(C(=O)NN)c1C(=O)N1CCN(C(c2ccccc2)c2ccccc2)CC1	16.6% (inactive)
CCCNC(=O)N1CCN(C(=O)NCCC)CC1	0.793% (inactive)

SMILES	inhibition
O=C(N/N=C/c1ccc([N+](=O)[O-])cc1)C(=O)N1CCCC1	6.04% (inactive)
Clc1ccc(-n2nnnc2CN2CCCCC2)cc1Cl	2.13% (inactive)
Cc1cccc(N2CCN(C(=O)CN(C)S(=O)(=O)c3ccc4c(c3)CCC(=O)N4)CC2)c1C	0.348% (inactive)
Clc1ccc2c(c1)C1=C(C(c3ccncc3)O2)C(c2ccc(Br)cc2)n2ncnc2N1 (stereo unspecified)	83.6% (active)
Cc1cc(NC(=O)CN2C(=O)NC(CCc3ccccc3)C2=O)no1 (stereo unspecified)	-23.9% (inactive)
Cc1nnc(SCC(=O)NNC(=O)c2ccc(Cl)cc2)n1CC1CCCO1 (stereo unspecified)	22.1% (inactive)
COC(=O)C1=C(C)Nc2ncnn2C1c1cccnc1 (stereo unspecified)	0.821% (inactive)
Cc1ccc(C)c(SCc2nc3sc(C(=O)O)c(C)c3c(=O)[nH]2)c1	30.6% (inactive)
Cc1nnc(NC(=O)CSc2nc(C3CCCCC3)nc3ccccc23)s1	-0.612% (inactive)
COc1ccc(C(=O)O/N=C(\N)Cc2ccc(Cl)cc2Cl)cc1OC	3.19% (inactive)
Cc1ccc2cc(CCNC(=O)c3ccc4c(c3)OCO4)c(=O)[nH]c2c1	0.571% (inactive)
CCOC(=O)COc1cc(OCC(=O)OCC)c2c(=O)cc(-c3ccccc3)oc2c1	-0.0489% (inactive)
N#Cc1c(-c2cccs2)nc(SCC(=O)c2ccc(Br)cc2)[nH]c1=O	72.7% (active)
CCn1c(=O)c2cc(C(=O)Nc3cccc(C(C)=O)c3)sc2c2ccccc21	53.6% (active)
COc1ccc2oc(=O)c(C(=O)O)cc2c1	-0.521% (inactive)
CCc1ccc(CNC(=O)C2CCCN(c3nc4ccccc4o3)C2)cc1 (stereo unspecified)	-20.1% (inactive)
CC(C)CNC(=O)/C=C/C(=O)O	-8.82% (inactive) and 22% (inactive)
CC1=NN(/C(=N\c2nnc(C)s2)Nc2ccccc2)[C@H](c2ccc(C)cc2)S1	-3.06% (inactive)
Cc1cc(C)nc(NNC2=CC(=O)CC(C)(C)C2)n1	22.8% (inactive)
